# High-throughput results from PubChem BioAssay.
# DT40 TDP1 CPT = DT40-hTDP1 cell growth loss with CPT; AID 686979; actives 12% (n = 420,000); chicken DT40 Tdp1-/-;hTDP1 cells + 20 nM CPT, ATP luminescence, 48 h; Potency, µM (titrated, usually from 46.2 µM), actives largely listed as inhibitors; note: nearly all actives have a fitted effect of over 55% in size
#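 Chicken DT40 Tdp1-/- cells complemented with human TDP1, 400 cells/well, exposed to compounds plus 20 nM camptothecin for at least 48 h at 37 C; viability read as ATP content by CellTiter-Glo luminescence.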
# IL-1B inflam inh = inhibitors of inflammasome signaling (IL-1 beta secretion) | AID 743279 | activity change, % at 57.5 µM | THP-1 LPS/ATP IL-1B secretion, AlphaLISA, 16 h; hits give low values | actives 4.7% (n = 360,000); in the data active = activity change below about -50%; inconclusive = mostly about -30% to -49%
#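 Secreted IL-1B measured by AlphaLISA bead assay after 16 h compound exposure of THP-1 cells; compounds (final up to 57.5 uM) added 1 h before LPS (250 ng/mL) and ATP (1.25 mM) stimulation; lower signal means less secretion.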
# DT40 TDP1 no CPT = qHTS for Inhibitors of human tyrosyl-DNA phosphodiesterase 1 (TDP1): qHTS in cells in absence of CPT; actives 15% (n = 420,000); DT40 Tdp1-/- hTDP1 cells, no CPT, ATP luminescence, 48 h; Potency, µM (titrated, usually from 46.2 µM), most hits filed as inhibitors; note: nearly all actives have a fitted effect of over 55% in size
#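 DT40 Tdp1-/-;hTDP1 cells, no CPT (DMSO vehicle only), 400 cells/well; compounds pin-transferred; ≥48 hr, 37 °C; CellTiter-Glo 30 min RT dark, luminescence read.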
# MCF10A rerep = induces DNA re-replication in MCF 10a normal breast cells. MCF 10A DNA re-replication, Hoechst nuclear intensity, 48 h. Potency, µM (series often up to 46.1 µM), hits mostly activators. actives 2.9% (n = 350,000); note: nearly all actives have a fitted effect of over 50% in size
# Chronic BCR inh = inhibitors of chronic active B-cell receptor signaling; actives 0.05% (n = 340,000); Potency, µM (series often up to 46.1 µM), actives largely listed as inhibitors; ABC-DLBCL IkBa-CBG/CBR reporter, luminescence ratio, 4 h; active = well fitted inhibition curve with a large enough effect in the signal ratio, with a control signal flat, not every such curve was filed as active; inconclusive = small, poorly fitted or top-dose-only effect, or effect the other way, or a change in a side signal; the % refers to the signal ratio
#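 Concentration-response series (up to 46 uM) were applied to TMD8 dual-reporter cells for 4 h at 37C with doxycycline. Green/red ratio, after filter-overlap correction, defined %Activity; red signal alone was normalised to basal cells and zero luminescence.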
# SW480 rerep = DNA re-replication induction in SW480 cells; AID 624297; Potency, µM (doses to about 46.1 µM), usual class: activators; actives 1.8% (n = 340,000); SW480 DNA re-replication, Hoechst DNA content imaging, 48 h; note: nearly all actives have a fitted effect of over 55% in size
#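 Hoechst fluorescence of nuclei (405 nm excitation, 500-530 nm emission) measured by plate-scanning imager after 48 hr compound exposure at 37 C; re-replication scored as increased number of nuclei with elevated intensity.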
# A number is an active result; 0 = inactive; ? = inconclusive; - = no result shown; [ ] = remark or other dose. A selection: hits, their analogues and other compounds. The true share with any hit is near 19%. Unless noted, calls come from the whole dose curve; as a rule, active = well fitted curve in the direction sought with a large enough effect; inconclusive = small, poorly fitted or top-dose-only effect, or another doubt; inactive = no such curve, though single readings can be large; an effect the other way counts as inactive or inconclusive.
SMILES,DT40 TDP1 CPT,IL-1B inflam inh,DT40 TDP1 no CPT,MCF10A rerep,Chronic BCR inh,SW480 rerep
N=c1c(S(=O)(=O)c2ccc(Cl)cc2)cc2c(=O)n3ccccc3nc2n1Cc1ccco1,?,0,?,?,?,5.2µM
O=C(c1cc(COc2ccc3ncccc3c2)on1)N1CCC[C@H]1CO,6.5µM,0,8.2µM,0,0,0
Cc1ccccc1-n1c(O)c(C=NC2CCS(=O)(=O)C2)c2ccccc2c1=O (stereo not given),0,0,?,0,0,0
COc1ccc(C[C@@H]2c3cc(OC)c(OC)cc3CC[N@+]2(C)CCC(=O)OCCCCCOC(=O)CC[N@@+]2(C)CCc3cc(OC)c(OC)cc3[C@H]2Cc2ccc(OC)c(OC)c2)cc1OC,-,-,-,0,-,0
Cc1ccc(NC(=O)Cc2cc(C(=O)O)c3ccccc3n2)c(C)c1,15µM,0,21µM,?,0,0
C=CCOc1ccc(CN(C)CC(=O)Nc2ccc3c(c2)CCC3)cc1,23µM,0,?,0,0,0
CC1CN(CCNC(=O)C2CCCc3c2[nH]c2ccccc32)Cc2ccccc2O1 (stereo not given),0[9.04 µM],-,?,-,-,-
O=[N+]([O-])c1ccc(Nc2nc(N3CCOCC3)nc(N3CCOCC3)n2)cc1,?,0,?,0,-,0
COc1cc2nc(N(C)C)c(CNCc3nonc3C)cc2c(OC)c1OC,0[9.04 µM],-,0,-,-,-
Cn1c(=O)n(C)c2cc([N+](=O)[O-])c(N3CCN(C(=O)c4ccccc4Cl)CC3)cc21,20.6µM,?,16.4µM,0,0,0
COc1ccc(-c2nnn3c2nc(NCCc2ccc(OC)c(OC)c2)c2ccccc23)cc1,8.2µM,-,9.2µM,-,-,-
CC(=O)Sc1nc(-c2ccccc2)[nH]c1S(=O)(=O)c1ccc(C)cc1,18µM,0,21µM,?,0,0
CC(C)(C)NCc1cc(Cl)ccc1OCc1cccs1,15µM,0,?,0,?,-
CC(=O)N1CCc2c(sc(NC(=O)C3CCN(S(=O)(=O)c4cccs4)CC3)c2C(N)=O)C1,0,0,0,0,?,0
Cc1sc(NC(=O)c2ccco2)c(CN2CCCCC2)c1C,?,0,?,0,0,0
COc1ccc(C(=O)NCc2ccc3c(c2)CCN3C(C)=O)c(OC)c1,0,-,0,-,?,-
Cn1c(SCC(=O)NCCc2ccccc2)nnc1C1CCCCC1,?,0,?,0,0,0
Cc1ccc(C(=O)c2c(N)c(C(=O)Nc3cccc(C(F)(F)F)c3)c3ccccn23)cc1,0,-,?,-,-,-
Cn1cc([N+](=O)[O-])c(C(=O)Nc2ccn(C34CC5CC(CC(C5)C3)C4)n2)n1,0,0,?,?,0,?
COc1ccc2[nH]c(C(=O)O)c(CCNC(=O)/C=C/c3ccc(O)c(OC)c3)c2c1,0,0,0,0,0,0
O=C(CSCc1c(Cl)cccc1Cl)Nc1ccccc1C(=O)N1CCOCC1,?,0,21µM,0,0,0
O=C(NCCOc1ccccc1)c1cccc2c1C(=O)c1ccc(Cl)cc1S2(=O)=O,?,-81,23µM,0,0,0
CCOC(=O)Cc1csc(NC(=O)c2ccc(C)c(S(=O)(=O)N3CCOCC3)c2)n1,?,0,0,0,0,0
O=C(/C=C/[C@H]1O[C@@H](n2ccc(=O)[nH]c2=O)[C@H](O)[C@@H]1O)NCc1cccs1,0,0,0,-,-,-
CCN1C(=O)N/C(=C/c2cc(C)n(Cc3ccccc3)c2C)C1=O,18µM,0,?,?,0,?
CCCC(=O)NC(c1ccc(C)cc1)c1ccc2cccnc2c1O (stereo not given),2.3µM,0,1.2µM,21µM,0,?
CC1(Cc2ccccc2OC(F)(F)F)C(=O)Nc2ccc(OC(F)(F)F)cc21 (stereo not given),21µM,?,21µM,-,-,-
CC(C)SCCCOc1ccc(C(C)(C)C)cc1,0,0,?,0,0,0
